Compound activity: PubChem, National Center for Advancing Translational Sciences (NCATS)
HCV inh: HCV inhibition; Huh7.5.1 HCVcc-Cre infection, luciferase reporter, 44 h; Potency, µM (titrated, usually from 41.8 µM), usual class: inhibitors; 3.4% of 340,000 active; AID 651820
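Infectious HCVcc-Cre (~0.5 moi) was added to cells just after compound, with cells seeded 4 h earlier at 1,000 per well. Luciferase activity after 44 h culture reported infection; substrate was incubated 15 min at room temperature before reading.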
HCMV antiviral: inhibitors of human cytomegalovirus; AID 1259415; HFF cells, HCMV-luciferase reporter, 72 h; hits give low values; 4.5% of 410,000 active; activity change, negative = inhibition, % at 57.5 µM; in the data active = activity change below about -60%; inconclusive = no clear call, values can overlap the other calls; inactive = above about -39%
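Inhibition of viral replication was scored as loss of reporter luminescence in HFFs infected with HCMV-luciferase (MOI 1 PFU/cell) for 72 h; compounds tested at 2 doses, normalized to buffer and Salinomycin controls.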
FMDV inh: blocks foot and mouth disease virus. 1.2% of 410,000 active. FMDV antiviral cell-based qHTS. AID 1159524. Potency, µM (series often up to 57.9 µM), hits mostly inhibitors; calls by dose curve; tested in HEK293T cells; also: read-out not given here; nearly all actives have a fitted effect of over 45% in size
AmpC inh no detg: AmpC beta-lactamase inhibition without detergent | P00811 | AmpC nitrocefin hydrolysis, absorbance 480 nm, 0.0001% Triton | Potency, µM (top dose mostly 57.1 µM), actives largely listed as inhibitors | 0.52% of 330,000 active; also: nearly all actives have a fitted effect of over 20% in size
Target sequence (P00811 whole entry, looked up): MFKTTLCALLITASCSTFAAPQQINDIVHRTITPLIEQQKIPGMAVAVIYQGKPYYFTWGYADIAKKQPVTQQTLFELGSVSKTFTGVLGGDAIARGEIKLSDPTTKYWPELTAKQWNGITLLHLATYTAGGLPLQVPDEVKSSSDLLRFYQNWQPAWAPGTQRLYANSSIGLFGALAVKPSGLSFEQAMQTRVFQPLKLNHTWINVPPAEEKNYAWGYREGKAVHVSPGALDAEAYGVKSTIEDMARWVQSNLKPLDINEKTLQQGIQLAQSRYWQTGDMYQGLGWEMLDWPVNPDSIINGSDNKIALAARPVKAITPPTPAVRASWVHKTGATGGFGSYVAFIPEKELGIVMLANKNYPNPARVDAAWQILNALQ
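20 mM phosphate pH 7.0 + 0.01% (detergent screen) or 0.0001% Triton X-100; 5.3 nM AmpC reagent; cpd preinc 15 min RT; nitrocefin (800 uM stock) to start; A480 q20 s × 4 min; Activity was normalised to no-enzyme and no-compound control wells.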
AmpC detergent: inhibitors of E. coli AmpC beta-lactamase with detergent | Potency, µM (top dose mostly 114 µM), hits mostly inhibitors | P00811 | AID 485294 | AmpC hydrolysis of nitrocefin, absorbance 480 nm, 0.01% Triton | 0.041% of 370,000 active; also: nearly all actives have a fitted effect of over 25% in size
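20 mM phosphate pH 7.0 + 0.01% (detergent screen) or 0.0001% Triton X-100; 5.3 nM AmpC reagent; cpd preinc 15 min RT; nitrocefin (800 uM stock) to start; A480 q20 s × 4 min; Activity was normalised to no-enzyme and no-compound control wells.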
Large screens that a line does not name were inactive. The list is not random: actives were taken first. Their share in the collection is about 7.3%. Unless noted, calls follow the shape of the dose curve; as a rule, active = well fitted curve in the direction sought with a large enough effect; inconclusive = small, poorly fitted or top-dose-only effect, or another doubt; inactive = no such curve, though single readings can be large; an effect the other way counts as inactive or inconclusive.

Cc1cc(=O)oc2c3c(cc(OCC(=O)NCc4ccccc4)c12)OC(C)(C)CC3	HCV inh 5.6µM
O=C(CCCOc1ccc(Br)cc1)Nc1nnc(C2CC2)s1	none
COCCCNC(=O)CSc1c2c(nc3ccc(Cl)cc13)CCCC2	HCV inh inconclusive, FMDV inh 28.2µM
CCOc1ccc2oc(=O)cc(CN3CCN(c4ccc(Cl)cc4)CC3)c2c1	none (no result: HCV inh, AmpC inh no detg)
CCOc1ccc(NCc2cccn2-c2nnc(N3CCC(C(=O)NCCc4ccc(OC)c(OC)c4)CC3)s2)cc1	HCMV antiviral -85, FMDV inh 22µM (no result: HCV inh, AmpC inh no detg)
Cc1cccc(NC(=O)C2CCN(S(=O)(=O)c3ccc4c(c3)OCCO4)CC2)n1	HCMV antiviral inconclusive, FMDV inh inconclusive
CCC(C(=O)NCCCc1ccccc1)n1nc(C)c2c(C)n(-c3ccccc3)nc2c1=O (stereo not drawn)	HCV inh inconclusive, HCMV antiviral -67
Cc1ccc(C2=NOC(=O)/C2=C\C=C\c2ccccc2)cc1	HCV inh inconclusive, HCMV antiviral -109, FMDV inh 14µM, AmpC inh no detg 32µM
Cc1c(NC(=O)c2cc([N+](=O)[O-])ccc2N2CCOCC2)cccc1-c1nc2ccccc2o1	none (no result: HCV inh, AmpC inh no detg)
O=[N+]([O-])c1cc(Cl)ccc1Sc1cccc2cccnc12	none (no result: FMDV inh)
COc1cccc(/C=N/N2CCN(c3ccc(Cl)cc3)CC2)c1OC	HCV inh inconclusive, HCMV antiviral -69.2, FMDV inh inconclusive, AmpC detergent inconclusive
CCOc1ccccc1NC(=O)c1ccc2c(O)c(S(=O)(=O)c3ccccc3)c(=O)[nH]c2c1	none (no result: HCV inh, AmpC inh no detg, AmpC detergent)
CN1CCN(c2ccc(NC(=O)N3CCc4ccccc43)cc2)CC1	HCMV antiviral -78.0, FMDV inh 17.8µM
O=C(Nc1ccccc1)N1CCCN(c2ccc(C(F)(F)F)cn2)CC1	HCV inh 11µM, HCMV antiviral -66, FMDV inh inconclusive
CCCCn1c(N)c(N(CCC(C)C)C(=O)C2CC(=O)N(c3ccc(OC)cc3OC)C2)c(=O)[nH]c1=O (stereo not drawn)	none
Cc1cccc(N2CCN(C(=O)C3CCN(c4nnc(-n5cccc5)s4)CC3)CC2C)c1 (stereo not drawn)	HCV inh inconclusive, FMDV inh 15.8µM
Cc1cc(/C=N/NC(=O)c2c(Br)cnn2C)c(C)n1-c1cccc(Br)c1	HCMV antiviral -65, FMDV inh inconclusive, AmpC detergent inconclusive
COc1cccc(-c2nc(CS(=O)(=O)CC(=O)Nc3ccccc3Br)c(C)o2)c1	HCV inh inconclusive
CCOC(=O)[C@H]1[C@H]2COc3ccc(OC)cc3[C@@H]2N2C(=O)CN(CCc3c[nH]c4ccccc34)C(=O)[C@@]12C	none
CCCc1nnc(NC(=O)CSc2nnc(-c3ccco3)n2C)s1	none
[O-][N+]1=c2ccc(Nc3ccccc3)cc2=NC12CCCCC2	HCV inh inconclusive, HCMV antiviral inconclusive, AmpC detergent inconclusive
Cc1ccc(S(=O)(=O)N(C)CCCC(=O)Nc2ccc(F)cc2)cc1	HCV inh inconclusive, AmpC detergent inconclusive
COc1ccccc1CNC(=O)CCCn1nc(C)c2c(C)n(-c3ccccc3)nc2c1=O	none
CC1=NN(c2cccc(C(=O)O)c2)C(=O)/C1=C\C=C\c1ccco1	none
c1ccc(CCn2nnnc2C(c2cccnc2)N2CCN(c3ccccc3)CC2)cc1 (stereo not drawn)	HCMV antiviral -64 (no result: FMDV inh)
Cc1ccc(C)c(Cn2nnc3c(=O)[nH]c(C(=O)NCc4ccco4)nc32)c1	AmpC detergent inconclusive (no result: HCV inh)
COc1ccc(/C=N/NC(=O)c2ccc(OC)c(OC)c2)cc1COc1c(F)c(F)c(F)c(F)c1F	HCV inh 3.55µM
Cc1ccc(Cn2c(=N)n(CC(O)COc3ccccc3)c3ccccc32)cc1 (stereo not drawn)	HCV inh inconclusive
CN(Cc1ccccc1)C(=O)C1CCCN(Cc2ccc(Cl)cc2)C1 (stereo not drawn)	HCV inh 1.41µM, FMDV inh inconclusive
O=c1cc(-c2c(F)c(F)c(F)c(F)c2F)oc2ccccc12	HCV inh 5µM, HCMV antiviral inconclusive (no result: FMDV inh)
Cc1ccccc1OCC(O)Cn1c(=N)n(CCN2CCCCC2)c2ccccc21 (stereo not drawn)	HCMV antiviral -92.0, FMDV inh inconclusive (no result: HCV inh, AmpC inh no detg)
